High-throughput results deposited in PubChem by National Center for Advancing Translational Sciences (NCATS).
Luciferase inh: Firefly luciferase inhibition profiling of diverse chemical library using quantitative high-throughput screening; Luciferin 4-monooxygenase (Photinus pyralis), P08659; purified P. pyralis luciferase, luminescence, biochemical; Potency, µM (titrated, usually from 115 µM), most hits filed as inhibitors; 76,000 compounds, 2.5% hits; AID 1347043, 2019; further: nearly all actives have a fitted effect of over 65% in size
Target sequence (P08659 whole entry, looked up): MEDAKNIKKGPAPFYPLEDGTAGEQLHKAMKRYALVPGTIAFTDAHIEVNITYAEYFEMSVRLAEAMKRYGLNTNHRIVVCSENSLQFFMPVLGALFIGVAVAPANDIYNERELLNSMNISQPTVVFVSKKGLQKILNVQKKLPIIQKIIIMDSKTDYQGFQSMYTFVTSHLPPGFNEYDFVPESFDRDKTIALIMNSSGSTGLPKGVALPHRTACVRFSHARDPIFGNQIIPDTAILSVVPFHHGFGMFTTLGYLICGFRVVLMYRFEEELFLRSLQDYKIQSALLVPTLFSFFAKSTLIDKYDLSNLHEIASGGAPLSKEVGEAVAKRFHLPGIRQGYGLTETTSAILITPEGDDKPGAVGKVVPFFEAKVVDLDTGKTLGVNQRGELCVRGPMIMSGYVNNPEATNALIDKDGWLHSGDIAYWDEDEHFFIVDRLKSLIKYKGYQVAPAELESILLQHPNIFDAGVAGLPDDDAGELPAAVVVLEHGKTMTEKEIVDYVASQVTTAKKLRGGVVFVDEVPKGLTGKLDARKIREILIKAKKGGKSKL
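FLuc 10nM, D-luciferin 10uM, ATP 10uM, Mg acetate 10mM, Tris acetate pH 7.5, Tween/BSA; cpd qHTS; enzyme added last; CCD luminescence.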
3T3 cytotox: Cytotoxic Profiling in NIH 3T3 Cell Line of Diverse Libraries Using Quantitative High-Throughput Screening | NIH 3T3 viability, CellTiter-Glo ATP luminescence, 48-72 h | Potency, µM (top dose mostly 96.7 µM), for the others: at the highest dose activity change, negative = cytotoxicity, hits mostly inhibitors | 94,000 compounds, 4.3% hits | AID 1345082, 2018; further: nearly all actives have a fitted effect of over 55% in size
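Cells were seeded at 400 per well, treated with pin-transferred compound, and kept 48 or 72 hr at 37 °C before CellTiter-Glo addition and luminescence imaging of cellular ATP.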
hNpr1 antagonist: Natriuretic polypeptide receptor (hNpr1) antagonism - Primary qHTS; AID 1347048, 2019; HEK293 hNpr1 GloSensor cGMP, ANP-stimulated luminescence; 76,000 compounds, 1.6% hits; Potency, µM (top dose mostly 46.3 µM), inactives show at the highest dose activity change, negative = inhibition, usual class: inhibitors; calls by dose curve; further: nearly all actives have a fitted effect of over 60% in size
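Compound pre-incubated 30 min at room temperature on GloSensor-loaded HEK293 cells stably carrying hNpr1 and the pGS-40F cGMP biosensor. Stimulation uses hNppA at 0.1 nM final; luminescence is taken at baseline and 20 min post-agonist.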
HEK cytotox: Cytotoxic Profiling in HEK 293 Cell Line of Diverse Libraries Using Quantitative High-Throughput Screening | HEK 293 viability, ATP luminescence (CellTiter-Glo), 48-72 h | Potency, µM (series often up to 115 µM), for inactives: at the top dose activity change, negative = cytotoxicity, actives largely listed as inhibitors | 94,000 compounds, 6.6% hits | AID 1345083, 2018; further: nearly all actives have a fitted effect of over 60% in size
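HEK 293 cells at 250 cells/well were exposed to compounds by pintool transfer for 48 or 72 hr at 37 degree Celsius, 5% CO2. Viability was read as ATP-coupled luminescence with CellTiter-Glo after 10 min at room temperature.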
* marks the source's active call; other numbers are inactive results; i = inactive; ? = inconclusive; · = no result given; ! = not confirmed by another sample; [ ] = remark or other dose. An excerpt weighted towards active compounds, which were near 11% of everything screened. Unless noted, the call rests on the fitted dose curve; in most records, active means well fitted curve in the direction sought with a large enough effect; inconclusive means small, poorly fitted or top-dose-only effect, or another doubt; inactive means no such curve, though single readings can be large; an effect the other way counts as inactive or inconclusive. On the % scale 0 is the no-effect control and ±100 the full control effect; potency means the concentration at half of the fitted maximal effect.

SMILES	Luciferase inh	3T3 cytotox	hNpr1 antagonist	HEK cytotox
Cc1ccc(-n2cc(CN3CCCCC3C(N)=O)c(-c3cccc(C)c3)n2)cc1 (configuration not stated)	?	79µM*	5%	50µM*
CNC(=O)c1cc(-c2cnc(OC)nc2)cc2c1OCCN2Cc1cccnc1	i	?	-1%[70.6 µM]	2%[172 µM]
COCCCNC(=O)[C@@H]1Cc2cn(Cc3cc(C)on3)c3cccc(c23)[C@H](CC(C)C)N1	i	?	8%	35µM*
O=C(NCc1ccc2c(c1)OCO2)C1CCN(c2nc3ncccc3o2)CC1	·	-27%	·	?
Cc1ccc(-c2cccc(CN3CCCC(c4nc5ccc(F)cc5c(=O)[nH]4)C3)c2)c(C)c1 (configuration not stated)	i	40µM*	-5%	32µM*!
CC1(c2ccccc2)N(Cc2ccccc2F)C(=O)OC12CCN(C(=O)c1cccc(C#N)c1)CC2 (configuration not stated)	i	7.1µM*	2%	-13%
C[S+](=O)([O-])c1ccc(-c2nnc3ccc(C(=O)NC4CC4)cn23)cc1	·	-14%[138 µM]	·	-9%[172 µM]
O=C(c1ccc(Cl)cc1)N1CC2(CCCN(Cc3cccnc3)C2)Cc2ccccc21 (configuration not stated)	·	?	·	40µM*
CC(=O)c1ccc(NC(=O)N2Cc3[nH]cnc3C[C@H]2c2nc(-c3ccc(F)cc3)no2)cc1	?	89µM*	-3%	-1%
COc1cccc(-c2cc(C3CCN(C(=O)Nc4ccc(OC)cc4OC)CC3)[nH]n2)c1	i	?	-4%	?
CCCN1C(=O)CCc2cc(NC(=O)c3ccc4c(c3)OCO4)ccc21	32µM*	?	-3%	45µM*
CN(C)c1ccc(NC(=O)c2cc(-c3ccccc3C(F)(F)F)nc3c2cnn3C)cc1	·	?	·	25µM*
Cc1ccc(-c2cccc(CN3CCCC3C(=O)NCC3CC3)c2)cc1Cl (configuration not stated)	·	?	·	32µM*
COC[C@H]1CCCN1C(=O)[C@@H](C)C1CC[C@@]2(C)CC[C@H](NC(=O)c3cncnc3)[C@@H](C)[C@@H]2[C@H]1O (some centres not stated)	i	-10%	4%	-25%
CN1CCN(C(=O)C[C@@H]2CCNC[C@@H]2Cc2cc(-c3ccc(C(C)(C)C)cc3)on2)CC1	i	79µM*	16%	?
COc1ccc(OC)c(NC(=O)c2ccc3c(c2)C(O)CCCCCN3C)c1 (configuration not stated)	i	?	?	?
NCc1cccc(-c2ccccc2F)c1	·	-27%[138 µM]	·	-18%[172 µM]
Cc1cccc(N2CCN(C(=O)c3ccc4c(c3)N(C)C3CCCCCN3C4=O)CC2)c1 (configuration not stated)	i	?	-7%	40µM*
COCCOc1ccc2c(n1)CCN(C(=O)COc1ccc(F)cc1)C2	i	-14%	0%	0%
CCc1cccc2c(C(CC(=O)NCCc3ccc(OC)c(OC)c3)c3ccccc3OC)c[nH]c12 (configuration not stated)	i	?	-14%	35µM*
O=C(NC1COC1)c1ccc2c(c1)C1(CCN(CC3CC3)C1)CN2Cc1ccccc1 (configuration not stated)	i	-25%[138 µM]	3%[70.6 µM]	?
CN(C)C(C(=O)N1CCC(F)(F)CC1)c1ccccc1F (configuration not stated)	i	-2%	3%	i
CC(Cc1cccnc1)Nc1cc(-c2ccccc2F)nc2ccnn12 (configuration not stated)	i	?	4%	79µM*
COCCCn1c(C)cc(C(=O)N2CCC(CCOc3ccccc3)C2)c1C (configuration not stated)	i	?	-19%	?
C[C@H]1CN(C(=O)C2CCCC2)C[C@@H]1c1nc(-c2ccccc2)no1	?	32µM*	-26%	?
SMILES	Luciferase inh	3T3 cytotox	hNpr1 antagonist	HEK cytotox
Cc1noc(C)c1[S+](=O)([O-])NC1CCN(C(=O)c2ccc(-c3ncccc3C#N)cc2)CC1	·	?	·	5%
Cc1ccc(S(=O)(=O)N2CC(c3nc(-c4ccncc4)no3)C2)cc1	i	-18%	-22%	?
O=C(NCCc1ccccc1F)C1CCc2nnc(-c3cccc(C(F)(F)F)c3)n21 (configuration not stated)	·	?	·	-27%
COc1ccc(-c2cc(N3CCCC(NC(=O)c4ccccc4)C3)n[nH]2)cc1 (configuration not stated)	22µM*	?	-16%	?
CCCCn1c(CN(C)Cc2[nH]c3ccccc3c2C)cnc1S(=O)(=O)CC	i	?	-3%	?
CC(C)NC(=O)c1ccc2c(c1)C1(CCN(CC3CC3)C1)CN2Cc1ccccc1 (configuration not stated)	i	89µM*	1%[70.6 µM]	?
O=C(Cc1c[nH]c2ncc(-c3cccc(Cl)c3)cc12)NCc1cccnc1	?	?	35µM*	79µM*
COc1ccccc1-c1cccc(C(=O)N2CCC[C@H]2C(=O)NCc2ccccc2)c1	·	-32%	·	?
Cc1cc(N2CCC3(CCCN(CC4CCC4)C3=O)C2)nc2ccccc12 (configuration not stated)	i	?	-1%	32µM*
COc1ccc(CNC[C@H]2O[C@H](Cc3cc(-c4ccccc4)on3)CC[C@@H]2O)cc1	i	40µM*	-19%[70.6 µM]	89µM*
COc1ccc(OCC(O)CN2CCC(=O)N(CC(C)(C)C)Cc3cc4c(cc32)OCO4)cc1 (configuration not stated)	·	?	·	50µM*
COCCNC(=O)c1cc(-c2ccc(OC)cc2)nc2c1c(C1CCCN1)nn2C (configuration not stated)	·	?	·	-25%
Cc1noc2c(NCCN(C)C)cc(-c3cccc(C(F)(F)F)c3)nc12	i	32µM*	5%[70.6 µM]	32µM*
COc1ccc(CC2(CO)CCN(c3nccc(N)n3)CC2)cc1	i	-34%	3%	?
CC(C)c1nc2c(c(-c3ccc(O)cc3)n1)CN([S+](=O)([O-])c1cccc(C(F)(F)F)c1)CC2	i	18µM*	14%	?
COc1ccc(Cn2c(C3CCN(C(=O)Cc4ccccc4Cl)CC3)n[nH]c2=O)cc1	i	-23%	-4%	-24%
COc1ccc(-c2nc3c(c(-c4ccccc4)n2)CN(C(=O)c2ccccc2F)CC3)cc1	i	-28%	-1%	?
O=C(Cc1c[nH]c2ccccc12)NC1CCCc2c1[nH]c1ccc(F)cc21 (configuration not stated)	i	32µM*	-15%	35µM*
COc1ccc(-c2ccc3ncc(Nc4cccnc4OC)n3n2)cc1OC	i	-82%[138 µM]	-1%[70.6 µM]	14µM*
COc1ccc(NC(=O)N2C[C@@H]3C[C@H](C2)c2ccc(NC(=O)COc4ccccc4)c(=O)n2C3)cc1	?	-27%	1%	-23%
CNC(=O)[C@H]1C[C@H](Oc2ccccc2)CN1Cc1cn(C)c2ccc(OC)cc12	i	32µM*	-3%	28µM*
Cc1cc(F)ccc1NC(=O)C1CCN(C(=O)c2ncn3c2COC(c2ccc(F)cc2)C3)CC1 (configuration not stated)	?	i	-1%	-7%
